Measured values taken from PubChem BioAssay (Tox21).
Records with an inconclusive call do not appear. A call without a number means that no potency is given here. The source made the active and inactive calls. Unless noted, calls follow the shape of the full dose curve.

Legend:
[1] = biological target: Gonadotropin-releasing hormone receptor (Homo sapiens) (UniProt P30968); test: Human gonadotropin-releasing hormone receptor (GnRHR) small molecule agonists, calcium flux assay in GnRHR-HEK293 cells (AID 1920063); also: nearly all actives have a fitted effect of over 35% in size
Summary of the method: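 Cells: HEK293 stably expressing human GnRHR. Steps: overnight (18 h) culture, 1 h calcium dye loading at 37 C, compound addition, kinetic fluorescence read at 480/540 nm. Each compound tested at 15 concentrations in triplicate.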

[2] = biological target: KiSS-1 receptor (Homo sapiens) (UniProt Q969F8); test: Human kisspeptin (KISS1R) small molecule agonists, calcium flux assay in KISS1R-HEK293 cells (AID 1920064; active = well fitted activation curve with a large enough effect in the repeat runs)
Summary of the method: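 Cells plated and incubated 18 h; dye added, 1 h at 37 C; compounds in DMSO pinned in; signal read at 480/540 nm every second for 3 min. Each compound tested at 15 concentrations in triplicate.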

[3] = G protein-coupled receptor (GPCR) small molecule agonists, calcium flux assay: HEK293 wild type cell line counter screen (AID 1920065)
Summary of the method: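 Counter-screen of the Tox21 10K library for non-specific calcium release: dye-loaded cells received compounds in DMSO and were monitored by kinetic fluorescence (480/540 nm, 3 min). Fifteen concentrations, run in triplicate.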

[4] = p53 small molecule agonists, cell-based qHTS assay with human liver microsomes (AID 1963577);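 also: p53 response element beta-lactamase reporter cells with liver microsomes plus NADPH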
Summary of the method: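 Steps: plate p53RE-bla cells, incubate 5 h at 37 C; add compound in DMSO; add microsomes (0.5 mg/mL final) and NADPH (0.5 mg/mL final); incubate 16 h at 37 C; add LiveBLAzer, 2 h RT; read fluorescence.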

[5] = p53 small molecule agonists, cell-based qHTS assay with rat liver microsomes (AID 1963578)
Summary of the method: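 Metabolic activation is supplied by rat liver microsomes with NADPH (each 0.5 mg/mL final). p53RE-bla cells incubate with compound 16 h at 37 C; reporter activity is measured by LiveBLAzer fluorescence.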

[6] = p53 small molecule agonists, cell-based qHTS assay with human liver microsomes: qHTS cell viability counter screen (AID 1963579); also: nearly all actives have a fitted effect of over 45% in size
Summary of the method: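 After the 460/530 nm beta-lactamase read, CellTiter-Glo was added to the same wells and luminescence measured after 30 min at room temperature, giving viability of p53RE-bla cells treated 16 h with compounds plus microsomes and NADPH.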

[7] = p53 small molecule agonists, cell-based qHTS assay with rat liver microsomes: qHTS cell viability counter screen (AID 1963580); also: nearly all actives have a fitted effect of over 45% in size
Summary of the method: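 In HCT-116 cells carrying a p53 response element-bla reporter, compounds were metabolically activated in situ by rat liver microsomes with NADPH over 16 h. Cell ATP content then served as the cytotoxicity measure.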

[8] = p53 small molecule agonists, cell-based qHTS assay: qHTS cell viability counter screen (AID 1963581); also: nearly all actives have a fitted effect of over 45% in size
Summary of the method: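 Cells: HCT-116 with p53 response element-driven beta-lactamase. Treatment: 16 h, 37 C, compounds in DMSO. Read: CellTiter-Glo luminescence after 30 min RT.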

[9] = p53 small molecule agonists, cell-based qHTS assay (AID 1963582; active = well fitted activation curve with a large enough effect in the signal ratio in the repeat runs, not every such curve was filed as active; the % refers to the signal ratio; also: potency is read from the fitted curve at half-maximal effect)
Summary of the method: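 Quantitative HTS in p53RE-bla cells: after a 5 h settling period, compounds delivered in DMSO were left on cells for 16 h at 37 C, and reporter induction was measured as fluorescence following 2 h substrate loading.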

[10] = biological target: 5-hydroxytryptamine receptor 2A (Homo sapiens) (UniProt P28223); test: 5-hydroxytryptamine receptor 2A (HTR2A) small molecule antagonists, cell-based qHTS assay (AID 1963586); also: nearly all actives have a fitted effect of over 45% in size
Summary of the method: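 Antagonist-mode intracellular calcium assay: DOI (4 nM) added after 5 min compound pre-incubation at room temperature to dye-loaded HTR2A-CHO cells. Fluorescence followed for 3 min, sampled every second.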

[11] = biological target: 5-hydroxytryptamine receptor 2A (Homo sapiens) (UniProt P28223); test: 5-hydroxytryptamine receptor 2A (HTR2A) small molecule agonists, cell-based qHTS assay (AID 1963587); also: nearly all actives have a fitted effect of over 30% in size
Summary of the method: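 HTR2A-CHO cells, plated 18 h at 37 C/5% CO2, dye-loaded 1 h at 37 C; compounds in DMSO added by pin tool (agonist mode). Intracellular calcium flux read as kinetic fluorescence on FDSS over 2 min at 1 s intervals.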

[12] = biological target: Muscarinic acetylcholine receptor M1 (Homo sapiens) (UniProt P11229); test: Cholinergic receptor muscarinic 1 (CHRM1) small molecule antagonists, cell-based qHTS assay (AID 1963588); also: nearly all actives have a fitted effect of over 40% in size
Summary of the method: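 CHRM1-CHO calcium-flux assay, antagonist mode. Cells were seeded 18 h, dye-loaded 1 h at 37 C and given compound for 5 min at RT, then acetylcholine was added at 50nM. FDSS fluorescence was read 3 min; 15 concentrations, three runs.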

[13] = biological target: Muscarinic acetylcholine receptor M1 (Homo sapiens) (UniProt P11229); test: Cholinergic receptor muscarinic 1 (CHRM1) small molecule agonists, cell-based qHTS assay (AID 1963589); also: nearly all actives have a fitted effect of over 35% in size
Summary of the method: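 Agonist-mode qHTS in CHO cells stably carrying human muscarinic M1. Intracellular calcium is tracked by fluorescence every second after compound transfer; each compound runs at 15 concentrations in three independent runs.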

[14] = cAMP Responsive Elements (CRE) small molecule agonists, cell-based qHTS assay (AID 1963590)
Summary of the method: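 Agonist mode qHTS in CRE-bla HEK 293T cells: compounds dosed from DMSO for 3 h at 37 C/5% CO2, followed by LiveBLAzer B/G FRET substrate for 2 h at room temperature.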

[15] = cAMP Responsive Elements (CRE) small molecule antagonists, cell-based qHTS assay (AID 1963591; active = well fitted inhibition curve with a large enough effect in the signal ratio in the repeat runs, not every such curve was filed as active; the % refers to the signal ratio)
Summary of the method: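 Antagonist mode: test compounds are co-incubated with the adenylyl cyclase activator NKH477 (0.25 uM final) on CRE-bla HEK293T cells for 3 h at 37 °C, followed by LiveBLAzer substrate loading.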

[16] = biological target: Beta-2 adrenergic receptor (Homo sapiens) (UniProt P07550); test: Adrenergic beta2 receptor (ADRB2) small molecule antagonists, cell-based qHTS assay (AID 1963592); also: series mostly up to about 92 µM; nearly all actives have a fitted effect of over 50% in size
Summary of the method: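 Cells (CHO, stable ADRB2 overexpression) incubated 18-20hr at 37C; compounds added from DMSO; agonist mix (1nM isoproterenol, 100uM IBMX, 25uM Ro-20-1724) added; 0.5hr RT; d2-cAMP and anti-cAMP-cryptate added; 1hr RT; 665/615 nm read.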

[17] = biological target: D(2) dopamine receptor (Homo sapiens) (UniProt P14416); test: Dopamine D2 receptor (DRD2) small molecule agonists, cell-based qHTS assay (AID 1963594); also: nearly all actives have a fitted effect of over 35% in size
Summary of the method: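 HEK293 cells stably expressing DRD2 were cultured 24 h at 37 C, then given Ro20-1724 (0.1 mM final) and compounds for 10 min at room temperature. NKH477 (200nM) was then added for 30 min. cAMP was read by HTRF.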

[18] = biological target: D(2) dopamine receptor (Homo sapiens) (UniProt P14416); test: Dopamine D2 receptor (DRD2) small molecule antagonists, cell-based qHTS assay (AID 1963595; active = well fitted inhibition curve with a large enough effect in the signal ratio in the repeat runs, with a control signal flat; the % refers to the signal ratio)
Summary of the method: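 Human DRD2 antagonist qHTS measuring cAMP by HTRF. The cells are exposed to compound for 10 min, then to NKH477 (200 nM) and quinpirole (12 nM) for 30 min at RT, with Ro20-1724 (0.1 mM) present throughout.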

[19] = biological target: Beta-2 adrenergic receptor (Homo sapiens) (UniProt P07550); test: Adrenergic beta2 receptor (ADRB2) small molecule agonists, cell-based qHTS assay (AID 1963593);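 also: CHO cells stably overexpressing human ADRB2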
Summary of the method: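 CHO cells stably over-expressing ADRB2 were plated overnight at 37C, then dosed with compounds plus a stimulation mix containing 100uM IBMX and 25uM Ro-20-1724 for 0.5hr at room temperature. cAMP was measured by HTRF competition, 1hr.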

Sequence of Gonadotropin-releasing hormone receptor (Homo sapiens) (P30968 whole entry, looked up): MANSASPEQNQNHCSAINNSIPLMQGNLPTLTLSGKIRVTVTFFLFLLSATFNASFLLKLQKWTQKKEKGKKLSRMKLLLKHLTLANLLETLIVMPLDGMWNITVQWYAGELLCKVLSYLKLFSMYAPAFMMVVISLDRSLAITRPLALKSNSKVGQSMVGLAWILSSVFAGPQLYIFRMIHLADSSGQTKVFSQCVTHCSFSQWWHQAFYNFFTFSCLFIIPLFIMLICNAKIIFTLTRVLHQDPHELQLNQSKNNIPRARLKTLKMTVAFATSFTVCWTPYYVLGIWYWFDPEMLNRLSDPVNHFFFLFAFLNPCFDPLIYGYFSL
Sequence of Muscarinic acetylcholine receptor M1 (Homo sapiens) (P11229 whole entry, looked up): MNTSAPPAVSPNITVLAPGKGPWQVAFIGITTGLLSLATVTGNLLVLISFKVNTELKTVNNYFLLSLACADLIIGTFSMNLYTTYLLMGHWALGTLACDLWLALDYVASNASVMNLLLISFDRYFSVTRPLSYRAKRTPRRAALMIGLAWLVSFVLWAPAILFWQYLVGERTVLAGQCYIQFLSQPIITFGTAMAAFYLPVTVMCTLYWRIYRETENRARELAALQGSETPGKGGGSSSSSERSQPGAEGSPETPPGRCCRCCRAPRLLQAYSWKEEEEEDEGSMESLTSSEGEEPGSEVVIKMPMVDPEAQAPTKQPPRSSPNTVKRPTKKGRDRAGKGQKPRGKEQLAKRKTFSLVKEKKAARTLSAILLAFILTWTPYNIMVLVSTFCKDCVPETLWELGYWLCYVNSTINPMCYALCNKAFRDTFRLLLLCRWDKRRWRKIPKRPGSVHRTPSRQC
Sequence of D(2) dopamine receptor (Homo sapiens) (P14416 whole entry, looked up): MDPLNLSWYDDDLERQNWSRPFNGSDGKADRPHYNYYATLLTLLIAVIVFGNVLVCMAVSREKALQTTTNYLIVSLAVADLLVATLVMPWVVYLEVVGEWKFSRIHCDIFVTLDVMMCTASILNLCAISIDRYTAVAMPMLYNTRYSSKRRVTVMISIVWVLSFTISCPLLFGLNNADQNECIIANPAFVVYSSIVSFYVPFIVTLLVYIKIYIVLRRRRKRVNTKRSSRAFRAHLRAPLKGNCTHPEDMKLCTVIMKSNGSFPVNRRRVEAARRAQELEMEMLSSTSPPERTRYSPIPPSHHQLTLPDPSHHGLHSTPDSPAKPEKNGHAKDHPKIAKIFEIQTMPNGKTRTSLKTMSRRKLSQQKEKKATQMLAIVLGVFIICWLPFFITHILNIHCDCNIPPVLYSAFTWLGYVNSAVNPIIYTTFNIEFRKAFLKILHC
Sequence of KiSS-1 receptor (Homo sapiens) (Q969F8 whole entry, looked up): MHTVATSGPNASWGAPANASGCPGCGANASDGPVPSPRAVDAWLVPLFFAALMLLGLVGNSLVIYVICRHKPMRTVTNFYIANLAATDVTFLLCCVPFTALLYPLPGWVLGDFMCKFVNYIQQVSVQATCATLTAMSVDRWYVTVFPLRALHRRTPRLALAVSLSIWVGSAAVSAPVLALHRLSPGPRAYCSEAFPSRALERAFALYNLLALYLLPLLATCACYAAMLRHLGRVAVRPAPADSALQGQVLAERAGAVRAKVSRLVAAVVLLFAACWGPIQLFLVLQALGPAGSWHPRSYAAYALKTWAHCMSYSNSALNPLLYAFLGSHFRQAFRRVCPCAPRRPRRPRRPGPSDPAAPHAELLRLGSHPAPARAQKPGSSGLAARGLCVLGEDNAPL
Sequence of Beta-2 adrenergic receptor (Homo sapiens) (P07550 whole entry, looked up): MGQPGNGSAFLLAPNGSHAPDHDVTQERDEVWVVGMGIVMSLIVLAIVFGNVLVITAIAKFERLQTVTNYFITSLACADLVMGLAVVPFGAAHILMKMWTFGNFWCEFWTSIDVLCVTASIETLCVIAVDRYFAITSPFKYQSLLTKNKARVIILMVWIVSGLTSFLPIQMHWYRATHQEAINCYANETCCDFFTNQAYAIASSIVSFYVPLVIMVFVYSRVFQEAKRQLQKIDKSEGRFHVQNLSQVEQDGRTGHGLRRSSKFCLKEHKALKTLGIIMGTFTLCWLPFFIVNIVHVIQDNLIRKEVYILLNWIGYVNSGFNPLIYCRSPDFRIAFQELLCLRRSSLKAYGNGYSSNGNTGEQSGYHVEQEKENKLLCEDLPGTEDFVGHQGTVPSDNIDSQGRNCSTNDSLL
Sequence of 5-hydroxytryptamine receptor 2A (Homo sapiens) (P28223 whole entry, looked up): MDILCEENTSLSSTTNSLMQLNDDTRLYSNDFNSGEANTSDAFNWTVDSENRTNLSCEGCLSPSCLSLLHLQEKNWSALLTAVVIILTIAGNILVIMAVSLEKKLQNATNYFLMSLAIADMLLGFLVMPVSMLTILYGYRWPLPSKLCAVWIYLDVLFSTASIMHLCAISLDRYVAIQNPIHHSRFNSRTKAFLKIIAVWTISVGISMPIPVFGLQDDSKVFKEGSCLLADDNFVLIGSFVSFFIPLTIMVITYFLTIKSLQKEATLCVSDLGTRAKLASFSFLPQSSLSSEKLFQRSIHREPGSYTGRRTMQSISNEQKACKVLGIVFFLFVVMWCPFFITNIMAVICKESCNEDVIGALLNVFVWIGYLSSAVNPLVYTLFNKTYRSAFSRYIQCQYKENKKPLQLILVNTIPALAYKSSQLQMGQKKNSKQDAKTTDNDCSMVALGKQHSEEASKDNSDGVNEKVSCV

| SMILES | Potency [1] | Potency [2] | Potency [3] | Potency [4] | Potency [5] | Potency [6] | Potency [7] | Potency [8] | Potency [9] | Potency [10] | Potency [11] | Potency [12] | Potency [13] | Potency [14] | Potency [15] | Potency [16] | Potency [17] | Potency [18] | Potency [19] |
| --- | --- | --- | --- | --- | --- | --- | --- | --- | --- | --- | --- | --- | --- | --- | --- | --- | --- | --- | --- |
| c1ccc2c(c1)ccc1ccccc12 | inactive | inactive | inactive | inactive | inactive | inactive | inactive | inactive | inactive | inactive | inactive | inactive | inactive | inactive | inactive | inactive | inactive | inactive |  |
| COc1cc2c(c(OC)c1OC)-c1ccc(OC)c(=O)cc1[C@@H](NC(C)=O)CC2 | inactive | inactive | inactive |  |  |  |  |  |  |  |  |  |  |  | inactive | inactive | inactive |  | inactive |
| CC1(C)C(=O)N(Cl)C(=O)N1Cl |  | inactive | inactive | inactive | inactive | inactive | inactive | inactive | inactive | inactive | inactive | inactive |  | inactive | inactive | inactive | inactive | inactive | inactive |
| CC(C)(C)[C@@H](O)[C@@H](Cc1ccc(Cl)cc1)n1cncn1 | inactive |  | inactive | inactive | inactive | inactive | inactive | inactive | inactive | inactive | inactive | inactive | inactive |  |  | inactive | inactive | inactive | inactive |
| C#C[C@]1(O)CC[C@H]2[C@@H]3CCc4cc(OC)ccc4[C@H]3CC[C@@]21C | inactive | inactive | inactive | inactive | inactive | inactive | inactive | inactive | inactive |  |  |  |  | inactive |  | inactive | inactive | inactive |  |
| C#C[C@]1(O)CC[C@H]2[C@@H]3CCc4cc(O)ccc4[C@H]3CC[C@@]21C | inactive | inactive | inactive | inactive | inactive | inactive |  | inactive | 16.1 µM (active) |  |  |  |  |  |  | inactive | inactive | inactive | inactive |
| Cc1cc(=O)[nH]c(C(C)C)n1 | inactive | inactive | inactive | inactive | inactive | inactive | inactive | inactive | inactive | inactive | inactive | inactive | inactive |  | inactive | inactive | inactive | inactive |  |
| Cc1cc(CC(=O)O)n(C)c1C(=O)c1ccc(Cl)cc1 | inactive | inactive | inactive | inactive |  | inactive | inactive | inactive | inactive | inactive | inactive | inactive | inactive |  |  | inactive | inactive |  |  |
| CCCCC(CC)COC(=O)CS (centres undefined) | inactive | inactive | inactive | inactive | inactive | inactive | inactive | inactive | inactive | inactive | inactive | inactive | inactive | inactive | inactive | inactive | inactive | inactive |  |
| Cc1ccccc1C(OCCN(C)C)c1ccccc1 (centres undefined) | inactive | inactive |  | inactive | inactive | inactive | inactive |  |  |  |  |  |  | inactive | inactive | inactive | inactive | inactive |  |
| Cc1ncc(CO)c(CO)c1O | inactive | inactive | inactive | inactive | inactive | inactive | inactive | inactive |  | inactive | inactive | inactive | inactive | inactive | inactive | inactive | inactive | inactive | inactive |
| CCCCCCCCCCCCCO | inactive | inactive | inactive | inactive | inactive | inactive | inactive | inactive | inactive |  |  | inactive | inactive |  | inactive | inactive | inactive |  | inactive |
| O=C(O)c1cc(C(=O)O)cc(S(=O)(=O)O)c1 | inactive | inactive | inactive |  |  | inactive | inactive | inactive |  | inactive | inactive | inactive | inactive | inactive | inactive |  | inactive | inactive | inactive |
| COc1ccccc1OCC(O)CO (centres undefined) | inactive |  | inactive | inactive | inactive | inactive | inactive | inactive | inactive |  |  |  |  | inactive | inactive | inactive | inactive | inactive |  |
| Cc1cccc(C)c1 | inactive |  | inactive |  |  | inactive | inactive | inactive |  | inactive | inactive | inactive | inactive | inactive | inactive | inactive | inactive | inactive | inactive |
